# Structures can show the parent of a compound that is named as a salt. The whole screen tested about 5,300 compounds, of which about 130 (2.5%) showed an effect of 50% or more. For the sample, strong results were picked, then their nearest neighbours and some compounds at random.
# Tested on: M. mycetomatis strain mm55
# Conditions: primary screen, metabolic activity vs growth control; 96 h, 2 µM; inhibitor
row,SMILES,% viability
1,"O=C(O)[C@@H](c1ccc(OCc2ccc3ccccc3n2)cc1)C1CCCC1 [ONC0005557, veliflapon]",76.74%
2,"Cc1ccc(-c2ncccn2)c(C(=O)N2C[C@H](COc3ccc(F)cn3)CC[C@H]2C)c1 [ONC0005570, filorexant]",73.84%
3,"CC[C@H](c1ccc(O)cc1)[C@@H](CC)c1ccc(O)cc1 [ONC0003849, hexestrol]",49.29%
4,"[2H]C([2H])([2H])C(O)(CCO[C@@H](C)[C@H]1CC[C@H]2/C(=C/C=C3/C[C@@H](O)C[C@H](O)C3=C)CCC[C@]12C)C([2H])([2H])[2H] [ONC0001868, maxacalcitol]",112.3%
5,"CNC[C@H](O)c1cccc(O)c1 [ONC0000459, lphenylephrine hydrochloride]",72.58%
6,"CNCCN(C)Cc1c[nH]nc1-c1ccc(O[C@H]2C[C@H](OCCC3CCOCC3)C2)cc1.Cl [ONC0000962, epz020411 hydrochloride]",79.33%
7,"Cc1cc(C(=CNc2ccc(Cl)cc2)C(=O)Nc2ccc(Cl)cc2)on1 [ONC0000028, ccmi]",80.11%
8,"Cc1c[nH]c(-c2cnc(NCCNc3ccc(C#N)cn3)nc2-c2ccc(Cl)cc2Cl)n1 [ONC0004531, chir99021 ct99021 hcl]",57.04%
9,"COc1ccccc1OCC(O)CNC(C)C (stereo not drawn) [ONC0003655, moprolol]",69.09%
10,"O=C(O)c1ccc[n+]([O-])c1 [ONC0005291, oxiniacic acid]",104%
11,"C[S+]([O-])CCCCN=C=S (stereo not drawn) [ONC0003262, sulforaphane]",49.62%
12,"Nc1ccc(C(=O)O)c(O)c1 [ONC0003334, aminosalicylate sodium]",35.29%
13,"CN/C(=N/CCSCc1nc[nH]c1C)NC#N [ONC0000657, cimetidine]",137.7%
14,"Cc1sc(C)c2c1CCC=C2c1cnc[nH]1 [ONC0000248, tcg1000]",71.17%
15,"O=c1[nH]c2ccccc2n1C1CCN(CCCC(c2ccc(F)cc2)c2ccc(F)cc2)CC1 [ONC0000675, pimozide]",106.9%
16,"C[C@@H]1CCCN1CCc1cc2cc(-c3ccc(C#N)cc3)ccc2o1 [ONC0003444, abt 239 tartrate]",49.56%
17,"O=C(O)Cc1ccc(-c2ccccc2)cc1 [ONC0005558, felbinac]",137.1%
18,"Nc1c[n+](N2CCOCC2)no1 [ONC0003799, linsidomine]",49.48%
19,"COC[C@H](NC(=O)c1cnc(C)s1)C(=O)N[C@@H](COC)C(=O)N[C@@H](Cc1ccccc1)C(=O)C1(C)CO1 (stereo partly drawn) [ONC0004389, oprozomib onx 0912]",101.4%
20,"C/C(=C\c1csc(C)n1)[C@H]1C[C@@H]2O[C@]2(C)CCC[C@H](C)[C@H](O)[C@@H](C)C(=O)C(C)(C)[C@H](O)CC(=O)O1 [ONC0004615, patupilone epo906 epothilone b]",75.3%
21,"O=C(CNC(=O)c1cccc(C(F)(F)F)c1)N[C@@H]1CCN(Cc2ccc(Cl)cc2)C1 [ONC0002608, teijincompound1]",76.98%

row,SMILES,% viability
1,C[C@@H](c1nc(-c2ccc(C#N)cc2)cs1)[C@](O)(Cn1cncn1)c1ccc(F)cc1F [Ravuconazole],0.9972%
2,"COc1cc(O)c2c(c1)C(=O)c1cc(C)cc(O)c1C2=O [ONC0004501, rheochrysidin physcione]",41.39%
3,"Nc1ccc(O)c(C(=O)O)c1 [ONC0002803, mesalamine lialda]",82.25%
4,"CC(=O)N[C@@H](CSSC[C@H](NC(C)=O)C(=O)O)C(=O)O [ONC0002807, nnü¾Œ“ ¼ü¾˜³ ¼diacetyllcystine]",85.92%
5,"COc1cc([S+](C)[O-])ccc1-c1nc2ncccc2[nH]1 (stereo not drawn) [ONC0002956, sulmazole]",88.35%
6,"CC/C(=C(\c1ccccc1)c1ccc(OCCN(C)C)cc1)c1ccccc1 [ONC0000595, tamoxifen citrate]",106.5%
7,"CC(C)n1c(/C=C/[C@@H](O)C[C@@H](O)CC(=O)O)c(-c2ccc(F)cc2)c2ccccc21 (racemic) [ONC0004817, fluvastatin sodium lescol]",110.8%
8,CC/C=C\C/C=C\C/C=C/C/C=C\C/C=C\C/C=C\CCC(=O)OCC [ONC0002811],151.6%
9,"CN1CCN2c3c(cccc31)[C@@H]1CN(CCCC(=O)c3ccc(F)cc3)CC[C@@H]12 [ONC0001244, lumateperone tosylate]",56.09%
10,"CC(=O)NC1=NN(C(C)=O)C(C)(c2ccccc2)S1 (stereo not drawn) [ONC0002658, k858]",49.67%
11,"COC(=O)N[C@H](C(=O)N1CC2(CC2)C[C@H]1c1ncc(-c2ccc3c(c2)C(F)(F)c2cc(-c4ccc5nc([C@@H]6[C@H]7CC[C@H](C7)N6C(=O)[C@@H](NC(=O)OC)C(C)C)[nH]c5c4)ccc2-3)[nH]1)C(C)C [ONC0001967, ledipasvir]",73.81%
12,"N[C@@H](CC(=O)NO)C(=O)O [ONC0005577, lasparaginenhydroxy]",46.79%
13,"CN1CCOC(c2ccccc2)c2ccccc2C1 (stereo not drawn) [ONC0000697, nefopam]",116%
14,"COC(=O)[C@H](CCCNC(=N)N)NS(=O)(=O)c1ccc(C)cc1 [ONC0004976, tame]",63.05%
15,"Clc1ccc(CSC(Cn2ccnc2)c2ccc(Cl)cc2Cl)cc1 (stereo not drawn) [ONC0000678, sulconazole nitrate]",120.3%
16,"OC[C@H]1OC(O)C[C@@H](O)[C@@H]1O (mixture of isomers) [ONC0003476, 2deoxyglucose]",78.39%
17,"CC/C(=C(\c1ccc(O)cc1)c1ccc(OCCN(C)C)cc1)c1ccccc1 [ONC0002197, afimoxifene]",79.17%
18,"CCN(CC)C(=O)N[C@H]1CC2c3cccc4[nH]cc(c34)CC2N(C)C1 (stereo partly drawn) [ONC0002019, terguride]",81.88%
19,"C[C@]12CCC(=O)C=C1CCC1C2C(=O)C[C@@]2(C)C1CC[C@]2(O)C(=O)CO (stereo partly drawn) [ONC0005338, cortisone]",64.83%
20,"N[C@@H](CC(=O)N1CCn2c(nnc2C(F)(F)F)C1)Cc1cc(F)c(F)cc1F [ONC0004045, sitagliptin phosphate]",93.31%
21,"Nc1nc2c(ncn2[C@@H]2O[C@H](CO)[C@@H](O)[C@H]2O)c(=S)[nH]1 [ONC0004689, thioguanosine]",121.6%

# Reference: article PMC12670160, “A drug-repurposing screen of FDA- and EMA-approved drugs identifies two NF-κB inhibitors active against eumycetoma” (Journal of Antimicrobial Chemotherapy, 2025)
